Compound activity: PubChem BioAssay, National Center for Advancing Translational Sciences (NCATS)
An excerpt weighted towards active compounds, which were near 10% of everything screened.
GLA inh pH 4.5: qHTS Assay for Inhibitors of Human alpha-Galactosidase at pH 4.5; 230,000 tested, under 10 active; Alpha-galactosidase A (Homo sapiens), P06280; purified enzyme, 4-MU-alpha-Gal fluorescence, pH 4.5; activity change, negative = inhibition, % at 105 µM
12-hLO inh: qHTS Assay for Inhibitors of 12-hLO (12-human lipoxygenase). Potency, µM (top dose mostly 57.1 µM), hits mostly inhibitors. hit rate 0.12% among 150,000. Polyunsaturated fatty acid lipoxygenase ALOX12 (Homo sapiens), P18054. purified 12-hLO, xylenol orange hydroperoxide absorbance; also: nearly all actives have a fitted effect of over 55% in size
Target sequence (P18054 whole entry, looked up): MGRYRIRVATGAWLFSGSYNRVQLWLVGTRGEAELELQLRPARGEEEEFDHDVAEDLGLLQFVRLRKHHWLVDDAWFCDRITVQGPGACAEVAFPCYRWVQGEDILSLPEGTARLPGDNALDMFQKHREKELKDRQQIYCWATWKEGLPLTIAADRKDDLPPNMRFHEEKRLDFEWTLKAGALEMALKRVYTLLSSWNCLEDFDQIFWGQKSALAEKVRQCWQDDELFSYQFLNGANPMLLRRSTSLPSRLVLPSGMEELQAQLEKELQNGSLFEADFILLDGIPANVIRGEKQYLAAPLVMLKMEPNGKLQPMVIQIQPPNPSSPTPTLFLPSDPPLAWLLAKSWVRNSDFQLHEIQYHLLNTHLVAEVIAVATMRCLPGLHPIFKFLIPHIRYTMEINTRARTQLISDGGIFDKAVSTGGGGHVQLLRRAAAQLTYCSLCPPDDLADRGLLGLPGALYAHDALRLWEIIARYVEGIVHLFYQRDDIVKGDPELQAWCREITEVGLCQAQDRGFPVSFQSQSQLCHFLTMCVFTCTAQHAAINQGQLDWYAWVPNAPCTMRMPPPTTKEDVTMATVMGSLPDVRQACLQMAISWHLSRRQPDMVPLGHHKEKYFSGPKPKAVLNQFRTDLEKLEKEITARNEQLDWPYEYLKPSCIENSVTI
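Hydroperoxide formation by human 12-lipoxygenase from 40 uM arachidonic acid was followed colorimetrically via ferric-xylenol orange complex, using the 573/405 nm absorbance ratio. Enzyme concentration was 150 nM, with 30 min reaction at room temperature.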
PNC assembly inh: High Content Assay for Compounds that inhibit the Assembly of the Perinucleolar Compartment; AID 2417, 2010; activity change (PNC), negative = inhibition, % at 10 µM; PC3M PTB-GFP, PNC prevalence imaging, 16 h; hits give low values; hit rate 3.1% among 140,000;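 active = readout at or below -70, meaning at least 70% loss of cells showing the perinucleolar compartment, a nuclear body marking cancer cells; inconclusive = readout between -30 and a set limit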
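Compounds are pinned in duplicate onto adhered PC3M cells stably expressing GFP-tagged PTB and incubated 16 h at 37 C. Cells are then fixed, nuclei stained with Hoechst, and PNC-positive cells counted.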
ALDH1A1 inh: qHTS Assay for Inhibitors of Aldehyde Dehydrogenase 1 (ALDH1A1); hit rate 7.3% among 220,000; Potency, µM (titrated, usually from 75.3 µM), hits mostly inhibitors; Aldehyde dehydrogenase 1A1 (Homo sapiens), P00352; Purified ALDH1A1, NADH fluorescence, propionaldehyde substrate; active = well fitted inhibition curve with a large enough effect, not every such curve was filed as active; inconclusive = small, poorly fitted or top-dose-only effect, or another doubt; inactive = no such curve, though single readings can be large or run the other way
HPGD block: qHTS Assay for Inhibitors of HPGD (15-Hydroxyprostaglandin Dehydrogenase) | 15-hydroxyprostaglandin dehydrogenase [NAD(+)] (Homo sapiens), P15428 | purified HPGD, NADH fluorescence kinetic, PGE2 substrate | Potency, µM, usual class: inhibitors | hit rate 4.3% among 150,000 | AID 894, 2007; active = well fitted inhibition curve with a large enough effect, not every such curve was filed as active; inconclusive = small, poorly fitted or top-dose-only effect, or another doubt; inactive = no such curve, though single readings can be large or run the other way
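NADH formation kinetics: reaction with 30 uM PGE2 and 1 mM NAD+ (final), 20 nM enzyme, Tris-HCl pH 8 with Tween 20, after 15 min compound preincubation at room temperature. Fluorescence change, last versus first of five reads.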
GLA spleen mod: qHTS Assay for Inhibitors and Activators of Human alpha-Galactosidase From Spleen Homogenate; Alpha-galactosidase A (Homo sapiens), P06280; human spleen homogenate, 4MU-alpha-Gal fluorescence, 40 min; AID 2107, 2009; hit rate 0.008% among 240,000; Potency, µM (series often up to 80 µM), actives largely listed as inhibitors
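qHTS titration in buffer at pH 5.0. Alpha-galactosidase activity in spleen homogenate was measured via 4-methylumbelliferone release from 1 mM fluorogenic substrate after 40 min at 37C and a pH 10 stop. AC50 came from Hill fits of control-normalized data.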
Numbers stand for hits; – = inactive; ? = inconclusive; · = no result given; [ ] = dose if it differs, or a comment. Unless noted, calls follow the shape of the dose curve; as a rule, active = well fitted curve in the direction sought with a large enough effect; inconclusive = small, poorly fitted or top-dose-only effect, or another doubt; inactive = no such curve, though single readings can be large; an effect the other way counts as inactive or inconclusive.

SMILES | GLA inh pH 4.5 | 12-hLO inh | PNC assembly inh | ALDH1A1 inh | HPGD block | GLA spleen mod
O=C(CCc1ccc(S(=O)(=O)NC2CCCCC2)cc1)NCc1cccnc1 | – | · | · | 13µM | · | –
Cc1nc2c(-c3ccc(F)cc3)c(C)nn2c(C)c1CCC(=O)Nc1ccccc1F | – | · | · | · | · | –
Clc1c(-c2nnc3n2CCCCC3)sc2ccccc12 | – | – | – | – | 2µM | –
COc1cccc(-c2csc(N3CCN(CC(=O)NNC(=O)c4ccco4)CC3)n2)c1 | – | · | · | ? | · | –
COc1cccc(-c2cc(=O)c3ccccc3o2)c1N | – | – | · | ? | 13µM | –
COc1ccc2oc(=O)c(C(=O)C[n+]3cccc(C)c3)cc2c1 | – | · | · | 14µM | · | –
O=C(/C=C/c1ccccc1)NCCSCc1ccc(Cl)cc1 | – | – | – | – | – | –
O=C(O)CC(Cn1[nH]nnc1=S)c1ccccc1 (centres undefined) | – | – | ? | 10µM | – | –
O=C(NCc1ccc2c(c1)OCO2)C1CCC(CNS(=O)(=O)c2ccc(Cl)cc2)CC1 (centres undefined) | – | – | ? | – | – | –
COC1CCC(C(=O)c2ccc3nc4c(cc3c2)CCCO4)CC1 (centres undefined) | – | – | · | – | – | –
COc1ccc(N2C(=O)[C@@H]3[C@H](C2=O)[C@H](C(=O)c2ccc(OC(C)=O)cc2)N2N=CC=C[C@@H]32)cc1 | – | – | – | ? | – | –
Cn1nc(-c2ccc(C(=O)Nc3ccc(F)cc3)cc2)c2ccccc2c1=O | – | · | · | ? | · | –
CN(C)CCC1(c2ccc(Cl)cc2)Cc2ccccc2C(=O)O1 (centres undefined) | · | · | · | · | · | –
CCOC(=O)Cc1csc(SCC(=O)Nc2sc3c(c2C(N)=O)CCC3)n1 | – | – | – | ? | 18µM | –
CCC(=O)Nc1ccc(Oc2ccc3c(c2)C(=O)NC3=O)cc1 | – | – | – | – | 15.8µM | –
CCN(C(=O)CSc1nc2nc(C)cc(C)n2n1)c1cccc(C)c1 | – | – | – | ? | 25µM | –
Cc1ccc(C(=O)CSc2nc3cc(S(=O)(=O)N4CCOCC4)ccc3o2)cc1 | – | – | – | 14.1µM | 25.1µM | –
CN(C)/C=C(\C=O)c1ccc(Cl)cc1Cl | – | · | · | – | · | –
O=c1[nH]c2cc(C(F)(F)F)c(N3CCOCC3)cc2n(CP(=O)(O)O)c1=O | – | –[0.00818 µM] | · | – | – | –
Cc1nc(N2CCOCC2)c2nc(-c3ccccc3)n(C(C)CN(C)C)c2n1 (centres undefined) | – | – | · | ? | ? | –
Oc1c(C(Nc2nc3ccccc3s2)c2ccco2)ccc2cccnc12 (centres undefined) | – | – | – | – | – | –
Cc1ccc(-n2c(C)cc(C=C3C(=O)CC(C)(C)CC3=O)c2C)cc1 | – | – | – | 0.89µM | ? | –
S=C(Cc1cccnc1)N1CCOCC1 | – | – | – | 13µM | 22µM | –
CCCCCCCCCc1nc2sc3c(c2c(=O)n1NC(=O)c1ccccc1[N+](=O)[O-])CC(C)(C)OC3 | – | – | – | 1.41µM | – | –
O=C1CC(SCc2nc3ccccc3[nH]2)C(=O)N1c1cccc(F)c1 (centres undefined) | – | – | – | 12.6µM | – | –
SMILES | GLA inh pH 4.5 | 12-hLO inh | PNC assembly inh | ALDH1A1 inh | HPGD block | GLA spleen mod
O=C(CSc1ncn[nH]1)c1ccco1 | – | – | – | ? | 25µM | –
CCC/C(O)=C1\C(=O)CC(C)(C)CC1=Nc1ccccc1O | – | · | · | – | · | –
CN(C)C(=O)c1ccc(-c2cncnc2NCCc2cnc[nH]2)cc1 | · | · | · | – | · | –
CCOCCCNC(=O)c1cc(=O)n(Cc2cccc(C)c2)c2ccccc12 | – | · | · | ? | · | –
COc1ccc(C(=O)C2CCN(C(=O)c3ccc(C)cc3)CC2)cc1 | – | – | – | 5µM | – | –
COc1ccc(N2CCN(C(=O)CSc3nc4[nH]ncc4c(=O)n3-c3cccc4ccccc34)CC2)cc1 | – | · | · | – | · | –
Cc1ccc(C(=O)CC2(O)C(=O)N(C)c3ccccc32)s1 (centres undefined) | – | · | · | – | · | –
Cc1cc(C)n2c(=S)[nH]nc2n1 | – | ? | -139.2 | 1.41µM | 2.82µM | –
O=C(Oc1ccccc1Cl)c1ccc(-n2cncn2)nc1 | – | – | ? | – | – | –
COc1ccc(C(=O)OC2CCN(c3ncc(C(F)(F)F)cc3Cl)CC2)cc1 | – | – | – | – | – | –
CCCCC(CC)COCC1CO1 (centres undefined) | · | – | · | 13µM | – | –
Cc1sc(NC(=O)c2ccccc2)c(C(=O)c2ccccc2)c1C | ? | – | – | 5µM | 3.5µM | –
CCC(C)(C)NC(=O)c1ccc2c(c1)S(=O)(=O)c1ccccc1C2=O | – | – | ? | 3.5µM | 25µM | –
CC(C)=CCc1c(O)cc2oc3c(CC=C(C)C)c(O)c(O)c(CC=C(C)C)c3c(=O)c2c1O | – | · | · | · | · | –
CC(C)COc1ccc(C(=O)CCN2CCCCC2)cc1 | – | – | – | 0.1µM | – | –
CCOC(=O)N1CCC(NC(=O)CCN2C(=O)COc3ccccc32)CC1 | – | – | -80 | – | – | –
CC(C)CCN1CCN(Cc2nc(-c3ccc(F)cc3)cs2)CC1CCO (centres undefined) | – | · | · | – | · | –
CCC(=O)N[C@@H]1CCc2cccc(OC)c2C1 | – | – | · | – | – | –
Cc1noc(C)c1-c1ccc2ncnc(N(C)Cc3ccco3)c2c1 | – | – | · | – | 13µM | –
Cc1ccc(SCCNC(=O)c2cccc([N+](=O)[O-])c2C)cc1 | – | – | – | ? | 25.1µM | –
O=C(CC1COc2ccccc2O1)NCCc1ccccc1 (centres undefined) | – | – | – | – | 7.1µM | –
